Assay results as given in PubChem BioAssay.
The source made the active and inactive calls.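 Rule for the calls, unless noted: active = inhibition of the reporter signal at or above 50%; inactive = inhibition below 50%.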

What was measured:
[1] = inhibitors of TNFa-induced NFkB p65 translocation, primary screen, imaging, HUVEC, MLSMR starter and 10KST1 sets (AID 438;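 active = inhibition above 20% together with a positive visual image hit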;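 note: compound added about 3h40 before a 20 min TNFalpha stimulation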;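 for inhibition: signal is the nuclear over cytoplasmic p65 intensity ratio per well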); details: HUVEC TNFa-induced p65 nuclear translocation; cell count: measured here: nuclei count (cytotoxicity indicator), at 2.08 µM; inhibition: at 2 µM, stronger effect = higher value, 0% TNFa-plus-vehicle, 100% no-TNFa wells
[2] = reduction of polyQ htt aggregates in cells – imaging, exon1htt(103Q)mCFP cells, high-content imaging, primary screen (AID 483;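 active = visual image review flags a hit and inhibition of aggregation exceeds 20%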;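 note: compound exposure lasted 3 days before fixation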;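 for nuclei count: percent of the per-plate median nuclei count of sample wells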); details: exon1htt(103Q)mCFP cell line, aggregate imaging, at 2 µM; inhibition of aggregation: stronger effect = higher value; nuclei count: measured here: cell count, toxicity
[3] = endothelial E-selectin expression blockers – imaging, HUVEC, immunofluorescence, MLSMR starter and 10KST1 sets, primary screen (AID 487;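 active = visually confirmed hit in the image check and inhibition above 20%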;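 for inhibition: signal is fraction of cell area covered by stained E-selectin grains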;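 for nuclei count: 100% = median nuclei count of all wells on the same plate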); details: HUVEC TNFalpha-induced E-selectin immunofluorescence imaging, at 2 µM; inhibition: stronger effect = higher value; nuclei count: measured here: cell number, toxicity
[4] = target: Voltage-gated potassium channel subunit beta-2 (Rattus norvegicus) (UniProt P62483); experiment: inhibitors of rat Kvbeta2 reductase activity – biochemical, NADPH fluorescence, primary screen (AID 622;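 active = fluorescence slope higher than the sample average by over 3 SD, cut at about -0.22 in these data, passing the limit was not always enough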;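 note: slope of raw intensity against log time taken from 70 to 1610 s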); details: recombinant KvBeta, 4-cyanobenzaldehyde reduction, at 10 µM, stronger effect = higher value
Sequence of Voltage-gated potassium channel subunit beta-2 (Rattus norvegicus) (P62483 whole entry, looked up): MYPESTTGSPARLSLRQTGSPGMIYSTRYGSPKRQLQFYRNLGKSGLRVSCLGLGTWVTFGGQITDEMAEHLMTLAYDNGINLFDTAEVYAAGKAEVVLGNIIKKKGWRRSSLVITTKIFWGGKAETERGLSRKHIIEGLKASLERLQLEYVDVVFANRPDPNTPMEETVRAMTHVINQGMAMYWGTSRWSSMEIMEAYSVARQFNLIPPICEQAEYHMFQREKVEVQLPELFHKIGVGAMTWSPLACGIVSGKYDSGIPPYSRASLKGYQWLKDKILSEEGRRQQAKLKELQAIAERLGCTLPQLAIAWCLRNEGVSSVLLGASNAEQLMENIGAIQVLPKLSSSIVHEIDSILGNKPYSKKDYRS

[5] = target: Voltage-gated potassium channel subunit beta-2 (Rattus norvegicus) (UniProt P62483); experiment: enhancers of rat Kvbeta2 NADPH turnover – biochemical, NADPH fluorescence, primary screen (AID 623;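 active = NADPH fluorescence slope more negative than the mean of all samples by about 3 SD, 99.7% confidence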;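 note: fluorescence intensity change per second fitted from 20 to 320 s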); details: Recombinant KvBeta, NADPH fluorescence decrease slope, 10 min; at 10 µM; stronger effect = lower value
[6] = target: Alpha-2C adrenergic receptor (Homo sapiens) (UniProt P18825); experiment: compounds altering alpha2C-coupled GIRK flux – cell-based, HEK293 alpha2C/GIRK1/2, thallium flux, primary screen (AID 624;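 active = fluorescence slope after compound addition differing from the mean of all screened samples at 99.7% confidence, in either direction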;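 note: slope of fluorescence ratio to pre-addition baseline per second over 15 to 24 s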); details: thallium flux BTC fluorescence, at 10 µM, actives lie on both sides
Sequence of Alpha-2C adrenergic receptor (Homo sapiens) (P18825 whole entry, looked up): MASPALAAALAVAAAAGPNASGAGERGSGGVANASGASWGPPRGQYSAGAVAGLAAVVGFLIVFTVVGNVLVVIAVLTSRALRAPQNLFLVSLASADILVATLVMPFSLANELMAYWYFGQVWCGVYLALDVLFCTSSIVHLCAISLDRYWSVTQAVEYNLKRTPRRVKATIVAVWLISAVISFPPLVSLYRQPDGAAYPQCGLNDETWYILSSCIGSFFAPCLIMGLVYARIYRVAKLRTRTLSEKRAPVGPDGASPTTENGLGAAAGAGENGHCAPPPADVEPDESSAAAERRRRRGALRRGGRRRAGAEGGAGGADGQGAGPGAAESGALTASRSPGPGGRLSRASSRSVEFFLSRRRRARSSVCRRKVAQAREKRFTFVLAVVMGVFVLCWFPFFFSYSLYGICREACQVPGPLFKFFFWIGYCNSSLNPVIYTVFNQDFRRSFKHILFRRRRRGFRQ

[7] = blockers of RIG-like receptor reporter activation – cell-based, Sendai virus stimulus, luciferase, 10K MLSCN set, TLR/RLR signaling modifier project, primary screen (AID 602276;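 active = inhibition at or above 50% at 10 µM; inactive = inhibition below 50%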;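 note: firefly luciferase from ISG56 promoter only with Renilla not read in this screen; 0% = Sendai virus plus DMSO and 100% = medium plus DMSO without virus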); details: HEK293 RL24 IRF3 luciferase reporter, at 10 µM, stronger effect = higher value
[8] = TLR3 IRF3 reporter activation blockers – cell-based, poly I:C stimulus, luciferase, 10K MLSCN set, primary screen (AID 602277); details: HEK293-TLR3 RL24 IRF3 luciferase reporter, at 10 µM, stronger effect = higher value

Row | SMILES | cell count [1] | inhibition [1] | inhibition of aggregation [2] | nuclei count [2] [%] | inhibition [3] | nuclei count [3] [%] | fluorescence slope [4] | NADPH fluorescence slope [5] | slope [6] | inhibition [7] | inhibition [8]
1 | CCCC(=O)Nc1cc(-c2nnc(OC)c3ccccc23)ccc1N1CCOCC1 | 385 | -9.8% (inactive) | -2% (inactive) | 105 | -14.8% (inactive) | 112 | -0.522 (inactive) | -3.3e-06 (inactive) | 0.00489 (inactive) | 22.9% (inactive) | 27.2% (inactive)
2 | CCc1c(C(=O)Nc2cc(C)ccc2OC)[nH]c(C)c1C(C)=O | 313 | -1.7% (inactive) | -4.5% (inactive) | 65.3 | 2.7% (inactive) | 76.2 | -0.424 (inactive) | 1.1e-05 (inactive) | 0.00495 (inactive) | 23.1% (inactive) | 27.6% (inactive)
3 | CCn1c(SCC(=O)N2c3ccccc3CCc3ccccc32)nc2c1c(=O)n(C)c(=O)n2C | 706 | -3.2% (inactive) | 25.6% (inactive) | 80.2 | -2.5% (inactive) | 131 | -0.516 (inactive) | -8.1e-05 (inactive) | 0.0052 (inactive) | 5.5% (inactive) | 16.2% (inactive)
4 | CC(=O)c1c(C)[nH]c(C(=O)OCc2nnc(-c3ccccc3)o2)c1C | 757 | -7.8% (inactive) | -14.5% (inactive) | 122 | -43.7% (inactive) | 110 | -0.639 (inactive) | 4.8e-05 (inactive) | 0.00623 (inactive) | 14.6% (inactive) | 12.4% (inactive)
5 | COc1ccc(-c2noc(-c3ccccc3C(=O)Nc3cccnc3)n2)cc1 | 218 | 6.7% (inactive) | 0.1% (inactive) | 87.6 | -54.7% (inactive) | 95.3 | -0.601 (inactive) | 1.8e-05 (inactive) | 0.00583 (inactive) | 12.1% (inactive) | 12.9% (inactive)
6 | COc1ccc(CNC(=O)c2ccc(CN3CCOCC3)cc2)cc1 | 645 | -7.8% (inactive) | -5.7% (inactive) | 103 | 7.3% (inactive) | 147 | -0.472 (inactive) | -2.6e-05 (inactive) | 0.00567 (inactive) | 7.5% (inactive) | -5.55% (inactive)
7 | COc1ccc(S(=O)(=O)NCCOc2ccccc2)cc1OC | 310 | -3.3% (inactive) | 8.7% (inactive) | 95.3 | -41.2% (inactive) | 96.1 | -0.439 (inactive) | -3.7e-05 (inactive) | 0.00599 (inactive) | 12.3% (inactive) | 22.2% (inactive)
8 | O=C(Cn1ncc2c(=O)oc3ccccc3c21)Nc1nc2ccccc2s1 | 313 | -0.7% (inactive) | 1.3% (inactive) | 96.3 | -282% (inactive) | 90.7 | -0.537 (inactive) | -8.1e-05 (inactive) | 0.00615 (inactive) | 15.6% (inactive) | 17% (inactive)
9 | Cn1c(=O)c2c(nc(NCC3CCCO3)n2C)n(C)c1=O (stereo not drawn) | 314 | 0.2% (inactive) | -10.3% (inactive) | 108 | -102% (inactive) | 122 | -0.609 (inactive) | -1.6e-05 (inactive) | 0.00331 (inactive) | 6.21% (inactive) | 6.02% (inactive)
10 | N#CC1=C(N)N(c2ccccc2)C(c2ccco2)C1(C#N)C#N (stereo not drawn) | 322 | 2% (inactive) | -3.9% (inactive) | 103 | 3.9% (inactive) | 107 | -0.427 (inactive) | -1.7e-05 (inactive) | 0.00559 (inactive) | 1.35% (inactive) | 9.78% (inactive)
11 | CCOc1ccccc1N(CC(=O)N1CCCCCC1)S(C)(=O)=O | 358 | -10% (inactive) | -1.2% (inactive) | 117 | -83.5% (inactive) | 117 | -0.447 (inactive) | -1.3e-05 (inactive) | 0.00598 (inactive) | 9.48% (inactive) | 19.4% (inactive)
12 | Cc1ccc2oc(=O)c3cnn(CC(=O)N4CCCCC4C)c3c2c1 (stereo not drawn) | 661 | 3.9% (inactive) | -4% (inactive) | 77.1 | 3.2% (inactive) | 88.1 | -0.518 (inactive) | -1.6e-05 (inactive) | 0.00597 (inactive) | 3.36% (inactive) | 23.4% (inactive)
13 | CN1CCN(C(=O)C2(NC(=O)Nc3cccc(F)c3)CCCCC2)CC1 | 586 | -33.7% (inactive) | -14.5% (inactive) | 105 | -39.7% (inactive) | 109 | -0.596 (inactive) | -4.2e-05 (inactive) | 0.00664 (inactive) | 3.99% (inactive) | 3.07% (inactive)
14 | CSc1nc2ccc(S(=O)(=O)N3CCOCC3)cc2s1 | 328 | -2.2% (inactive) | 28.3% (inactive) | 95.2 | -22% (inactive) | 129 | -0.415 (inactive) | -6.4e-05 (inactive) | 0.00411 (inactive) | 17.9% (inactive) | 15.4% (inactive)
15 | CC(=O)Nc1ccc(NS(=O)(=O)c2ccc(Cl)c(C(=O)O)c2)cc1 | 688 | -3.9% (inactive) | 11.4% (inactive) | 124 | -37.3% (inactive) | 128 | -0.42 (inactive) | -3.1e-05 (inactive) | 0.00403 (inactive) | -2.13% (inactive) | 20.4% (inactive)
16 | COc1ccc(C(=O)NCc2nc3ccccc3[nH]2)cc1OC | 679 | -0.5% (inactive) | 6.6% (inactive) | 82.2 | -7.5% (inactive) | 112 | -0.582 (inactive) | 3.9e-06 (inactive) | 0.0061 (inactive) | -1.85% (inactive) | 25% (inactive)
17 | O=C(C(Cc1ccccc1)n1cccc1)N1CCCCCC1 (stereo not drawn) | 690 | -1.6% (inactive) | 8.2% (inactive) | 104 | -42.3% (inactive) | 115 | -0.517 (inactive) | -1.7e-05 (inactive) | 0.00572 (inactive) | 3.28% (inactive) | 25.3% (inactive)
18 | Cc1nc(NC2=NCN(CCN3CCOCC3)CN2)nc2c(C)cccc12 | 417 | 4.5% (inactive) | -1.2% (inactive) | 72.4 | -24.5% (inactive) | 108 | -0.419 (inactive) | -3.7e-05 (inactive) | 0.00391 (inactive) | 23.8% (inactive) | 41.1% (inactive)
19 | COc1ccc(C(=O)OCC(=O)NCc2ccco2)cc1OC | 573 | -18.9% (inactive) | -1.1% (inactive) | 107 | -12.3% (inactive) | 121 | -0.467 (inactive) | -7.7e-05 (inactive) | 0.00497 (inactive) | 17.6% (inactive) | 27.6% (inactive)
20 | O=C(C1CCN(c2nnc(-n3cccc3)s2)CC1)N1CCN(Cc2ccc3c(c2)OCO3)CC1 | 707 | -9.2% (inactive) | -39.4% (inactive) | 115 | -56.3% (inactive) | 113 | -0.593 (inactive) | -2e-05 (inactive) | 0.00596 (inactive) | -2.25% (inactive) | -31.5% (inactive)
21 | Cn1cccc1Cc1nnc(SCC(=O)Nc2ccccc2F)n1CCc1ccccc1 | 614 | -7.4% (inactive) | 7.5% (inactive) | 92.6 | -52.6% (inactive) | 103 | -0.619 (inactive) | 1.5e-05 (inactive) | 0.00629 (inactive) | 3.46% (inactive) | 10.1% (inactive)
22 | O=C(CC(CC(=O)c1ccccc1)C(=O)O)c1ccccc1 | 393 | 8.7% (inactive) | -4.6% (inactive) | 91.9 | -52.5% (inactive) | 109 | -0.525 (inactive) | -3.8e-05 (inactive) | 0.0059 (inactive) | -0.637% (inactive) | -0.177% (inactive)
23 | COc1ccccc1NC(=O)NC1(C(=O)N2CCC(O)CC2)CCCCC1 | 242 | 3.9% (inactive) | 16.6% (inactive) | 79.3 | 1.6% (inactive) | 94 | -0.605 (inactive) | 1.9e-06 (inactive) | 0.00897 (inactive) | -0.183% (inactive) | 2.89% (inactive)
24 | O=C(O)CSC1CC(=O)N(c2ccc(Cl)c(Cl)c2)C1=O (stereo not drawn) | 754 | -2.8% (inactive) | 11.7% (inactive) | 88.4 | 4.8% (inactive) | 114 | -0.304 (inactive) | -5.1e-05 (inactive) | 0.00566 (inactive) | 3.92% (inactive) | 8.23% (inactive)
25 | Cc1cc(C(=O)Nc2sc3c(c2C#N)CCCCC3)cs1 | 651 | 6% (inactive) | -8.1% (inactive) | 107 | -7.5% (inactive) | 100 | -0.581 (inactive) | -1.2e-05 (inactive) | 0.00236 (inactive) | -33.9% (inactive) | -119% (inactive)
26 | C=CCSc1nnc(Cc2c(C)[nH]c3ccccc23)o1 | 800 | 3.5% (inactive) | 20.5% (inactive) | 92.7 | -15.9% (inactive) | 118 | -0.427 (inactive) | -6e-05 (inactive) | 0.00499 (inactive) | 7.53% (inactive) | 15% (inactive)
27 | O=C(Nc1c(C(=O)NCc2ccco2)cnn1-c1ccccc1)c1ccc(F)cc1 | 400 | 6.3% (inactive) | 12.1% (inactive) | 81.6 | -23.9% (inactive) | 89.1 | -0.294 (inactive) | -2.8e-06 (inactive) | 0.00584 (inactive) | -1.86% (inactive) | 15.1% (inactive)
28 | Cn1c(=O)cc(OCCCC(=O)N2CCCCC2)c2ccccc21 | 372 | 8.3% (inactive) | -21.8% (inactive) | 96.2 | -22.3% (inactive) | 112 | -0.578 (inactive) | 1.8e-05 (inactive) | 0.00683 (inactive) | -4.34% (inactive) | 36.6% (inactive)
